An excerpt weighted towards active compounds, which were near 19% of everything screened.
TDP1 cell CPT = qHTS for Inhibitors of human tyrosyl-DNA phosphodiesterase 1 (TDP1): qHTS in cells in presence of CPT; Potency, µM (doses to about 46.2 µM), for the others: top-dose activity change, negative = growth inhibition, usual class: inhibitors; chicken DT40 Tdp1-/-;hTDP1 cells + 20 nM CPT, ATP luminescence, 48 h; hit rate 12% among 420,000; also: potency is read from the fitted curve at half-maximal effect; % is scaled to controls: 0 for no effect and ±100 for the full control effect; nearly all actives have a fitted effect of over 55% in size
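Chicken DT40 Tdp1-/- cells stably complemented with human TDP1 were seeded at 400 cells/well in medium containing 20 nM camptothecin, exposed to pin-transferred compounds, and grown at 37 °C for at least 48 hr. Viability was read as ATP luminescence.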
TDP1 block = qHTS Assay for Inhibitors of Tyrosyl-DNA Phosphodiesterase (TDP1); Tyrosyl-DNA phosphodiesterase 1 (Homo sapiens), Q9NUW8; recombinant TDP1, AlphaScreen DNA substrate cleavage; Potency, µM (top dose mostly 130 µM), for inactives: top-dose activity change, negative = inhibition, hits mostly inhibitors; hit rate 0.28% among 350,000; AID 485290, 2010; also: potency is read from the fitted curve at half-maximal effect; % is scaled to controls: 0 for no effect and ±100 for the full control effect; nearly all actives have a fitted effect of over 40% in size
Target sequence (Q9NUW8 whole entry, looked up): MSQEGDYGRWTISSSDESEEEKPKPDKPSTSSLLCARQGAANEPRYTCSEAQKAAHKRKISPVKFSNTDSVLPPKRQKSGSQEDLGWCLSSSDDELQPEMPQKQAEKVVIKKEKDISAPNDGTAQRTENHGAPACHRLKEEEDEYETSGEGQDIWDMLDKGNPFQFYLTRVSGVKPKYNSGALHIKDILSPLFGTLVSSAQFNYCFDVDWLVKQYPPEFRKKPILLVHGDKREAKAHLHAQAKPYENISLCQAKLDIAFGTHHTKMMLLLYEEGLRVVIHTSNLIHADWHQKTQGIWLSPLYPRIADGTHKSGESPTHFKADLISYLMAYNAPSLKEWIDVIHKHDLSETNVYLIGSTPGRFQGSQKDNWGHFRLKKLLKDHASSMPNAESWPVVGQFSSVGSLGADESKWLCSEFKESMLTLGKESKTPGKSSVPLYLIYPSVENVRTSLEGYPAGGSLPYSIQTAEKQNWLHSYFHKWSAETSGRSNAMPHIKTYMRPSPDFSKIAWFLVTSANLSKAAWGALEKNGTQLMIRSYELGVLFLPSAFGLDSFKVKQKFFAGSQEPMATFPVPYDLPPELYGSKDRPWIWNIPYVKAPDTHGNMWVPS
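AlphaScreen read-out: signal falls as enzyme removes the 3' tyrosine-FITC from a 5'-biotinylated DNA oligo (15 nM, 5 min, RT). Enzyme was E. coli-made recombinant Tdp1 at 1 nM, exposed to compound for 15 min beforehand; beads 10 ug/ml, 10 min.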
HepG2 viability = qHTS for Inhibitors of TGF-b: Cytotox Counterscreen; HepG2 CAGA-GFP viability, ATP luminescence, 18 h; Potency, µM (series often up to 46.1 µM), for inactives: at the highest dose activity change, negative = cytotoxicity, usual class: cytotoxic; hit rate 0.76% among 410,000; AID 588856, 2011; also: potency is read from the fitted curve at half-maximal effect
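HepG2 CAGA-GFP cells (1000/well, DMEM with 1% FBS) received compound, then TGF-beta at 500 pg/mL final, and were incubated 18 hours at 37 degrees C. Viability was read by CellTiter-Glo luminescence. Media-only wells were set as complete cell-killing and DMSO as no toxicity.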
IL-1B inflam inh = qHTS for Inhibitors of Inflammasome Signaling: IL-1-beta AlphaLISA Primary Screen; THP-1 LPS/ATP IL-1B secretion, AlphaLISA, 16 h; hits give low values; activity change, % at 57.5 µM; hit rate 4.7% among 360,000; AID 743279, 2014; in the data active = activity change below about -50%; inconclusive = mostly about -30% to -49%; also: % is scaled to controls: 0 for no effect and ±100 for the full control effect
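THP-1 cells pretreated 1 hr with compounds (up to 57.5 uM final), then stimulated with LPS (250 ng/mL final) plus ATP (1.25 mM final); secreted IL-1B measured by AlphaLISA after 16 hr, decreased signal indicating inhibition.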
TGFb inhibitor = qHTS for Inhibitors of TGF-b; HepG2 CAGA-GFP TGF-b/SMAD3 reporter, GFP fluorescence, 18 h; TGF-beta stimulated, 500 pg/mL final; Potency, µM (titrated, usually from 46.1 µM), for the others: at the highest dose activity, negative = inhibition, most hits filed as inhibitors; hit rate 1.2% among 410,000; AID 588855, 2011; also: potency is read from the fitted curve at half-maximal effect; % is scaled to controls: 0 for no effect and ±100 for the full control effect; nearly all actives have a fitted effect of over 65% in size
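Read-out: total well GFP (ex488/em500-530) summed from mean per-cell fluorescence. Cells: HEPG2 CAGA-GFP, 1% FBS DMEM, 18 h at 37 degrees C with 500 pg/mL final TGF-beta. Unstimulated wells served as the full-inhibition control; stimulated DMSO wells = 0%.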
TDP1 cell noCPT = qHTS for Inhibitors of human tyrosyl-DNA phosphodiesterase 1 (TDP1): qHTS in cells in absence of CPT; hit rate 15% among 420,000; Potency, µM (highest dose often 46.2 µM), without a hit: at the top dose activity change, negative = growth inhibition, actives largely listed as inhibitors; AID 686978, 2013; DT40 Tdp1-/- hTDP1 cells, no CPT, ATP luminescence, 48 h; also: potency is read from the fitted curve at half-maximal effect; % is scaled to controls: 0 for no effect and ±100 for the full control effect; nearly all actives have a fitted effect of over 55% in size
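Readout: luminescence from CellTiter-Glo after 30 min in the dark at RT. Cells: DT40 Tdp1-/- with stable hTDP1, 400/well. Exposure: compounds alone, ≥48 hr, 37 °C.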
The depositor's hits bear a star; ? = inconclusive; nt = no result given; ! = not confirmed by another sample; [ ] = another dose, or the depositor's remark. Unless noted, calls follow the shape of the dose curve; as a rule, active = well fitted curve in the direction sought with a large enough effect; inconclusive = small, poorly fitted or top-dose-only effect, or another doubt; inactive = no such curve, though single readings can be large; an effect the other way counts as inactive or inconclusive.

SMILES	TDP1 cell CPT	TDP1 block	HepG2 viability	IL-1B inflam inh	TGFb inhibitor	TDP1 cell noCPT
COc1ccc(N2CCN(C(=O)c3cccc(S(=O)(=O)N4CCc5ccccc54)c3)CC2)cc1	?	0%	-6%	25	-4%	15µM*
COc1cccc(N=c2oc3c(C)ncc(CO)c3cc2C(=O)Nc2ccccc2OC)c1	nt	4%	nt	nt	nt	nt
O=[N+]([O-])c1cc(-c2nc(-c3ccncc3)no2)ccc1NCc1ccccc1	-19%	6%	-48%	nt	-2%	-24%
Cc1ccccc1Cn1c(=O)n(Cc2ccc3c(c2)OCO3)c(=O)c2oc3ccccc3c21	3%	3%	-2%	nt	5%	-1%
O=C(Nc1ccncc1)c1ccc(-c2ccccc2)cc1	3.3µM*	-3%	-21%	-15	-33%	2.9µM*
CCOC(=O)COc1cccc2c(=O)n(CC(=O)N3CCCCC3)ccc12	-3%	nt	-19%	25	5%	13%
CC(C)CC(=O)NCC1(N(C)C)CCCCC1	-15%	1%	-7%	nt	-18%	-9%
CCc1ccc(NC(=O)c2cnn(-c3ccccc3)c2C)cc1	-4%	3%	-31%	?	5%	?
COCCCNC(=O)c1cc2c(=O)oc3ccc(C)cc3c2s1	6.5µM*	5%	5%	nt	-2%	5.8µM*
CCC(CC)C(=O)c1c[nH]c(C(=O)NC2CCCCCC2)c1	-8%	4%	-2%	-66*	2%	2%
CCN(C[C@H]1N[C@@](Cc2ccccc2)(C(=O)OC)[C@H]2C(=O)N(C)C(=O)[C@@H]12)C(=O)Nc1ccc(C(F)(F)F)cc1	16µM*	0%	0%	-1	-22%	?
Cn1ccc2c(N3CCCCCC3)cc3c(c21)C1CCC3O1 (configuration not stated)	21µM*	nt	-20%	10	-23%	?
COc1ccc2c(c1OC)C(=O)OC2	14%	5%	-1%	9	5%	5%
CCCCCCCCCCCC[n+]1ccc2ccccc2c1	0.53µM*	nt	nt	nt	nt	0.34µM*
COCCCNC(=S)N1CCCN(c2nc3c(C)c(C)ccc3cc2C#N)CC1	-13%	3%	-15%	3	-4%	-10%
CCC[C@@H](CN1CCC[C@H]1CN1C(N)=NC[C@H]1CC(C)C)N1C[C@@H](Cc2ccccc2)N(CCCC2CCCC2)C1=N	10µM*	1%	-13%	-66*	-2%	12µM*
COc1ccc(C(=O)NNC(=S)NC(=O)c2ccc(Cl)cc2)cc1	?	nt	-18%	68	-9%	23µM*
Cc1ccc(C)c(N2CCN(CCN3CCCCC3)CC2)c1	-28%	nt	-1%	6	11%	?
COC(=O)c1ccc2nc(C3CCCCC3)c(Cc3ccc(OC)cc3C)n2c1	?	nt	-12%	-29	-14%	?
COc1ccc(NC(=O)C2=C(C)Nc3ncnn3C2c2ccc(O)cc2)cc1 (configuration not stated)	3%	3%	2%	nt	5%	9%
CCOC(=O)c1ccc(S(=O)(=O)N2CCN(CC(O)COc3cccc(C(C)=O)c3)CC2)cc1 (configuration not stated)	-10%	nt	-3%	-78*	0%	-6%
CN1C(=O)/C(=C/c2ccccc2Cl)Sc2ccc(C(=O)NCc3cccnc3)cc21	?	6%	-34%	-69*	?	?
CN(C)CC(=O)c1c[nH]c2ccccc12	?	0%	-24%	20	-4%	?
COc1cccc(NC(=O)CN2C(=O)NC(C)(CC(C)C)C2=O)c1 (configuration not stated)	4%	-1%	34%	-1	2%	-4%
CCCN(CC(=O)Nc1cccc(Br)c1)CC(=O)Nc1ccc(F)c(F)c1F	?	-3%	-8%	-92*	-21%	?
SMILES	TDP1 cell CPT	TDP1 block	HepG2 viability	IL-1B inflam inh	TGFb inhibitor	TDP1 cell noCPT
CN(C)CCCN(C(=O)CCc1ccccc1)c1nc2ccc(Cl)cc2s1	23µM*	3%	-105%	nt	?	23µM*
Cc1[nH]n(C(N)=S)c(=O)c1N=Nc1cccc(Cl)c1	?	nt	-25%	-3	2%	?
CN(C)c1ccc(/C=C/c2cccc3cc4ccccc4nc23)cc1	0.1µM*	nt	14µM*	nt	1.6µM*	0.13µM*
CCc1ccc(C2CC(c3cccc(Cl)c3)n3nc(N)nc3N2)cc1 (configuration not stated)	15µM*	8%	-3%	nt	-2%	15µM*
COc1cccc(NC(=O)Nc2cccc(-c3cn4cccnc4n3)c2)c1	nt	1%	-21%	nt	-2%	nt
O=C(Nc1ccccc1N1CCN(C(=O)c2ccc(Cl)cc2)CC1)c1cc2ccccc2o1	26µM*	5%	31%	-7	0%	?
COc1ccccc1N1CCN(S(=O)(=O)c2ccc(-c3cc(C(F)(F)F)on3)s2)CC1	?	0%	1%	nt	-3%	?
CCOc1ccc(N2CC(C(=O)NCCc3c[nH]c4ccc(C)cc34)CC2=O)cc1 (configuration not stated)	-17%	8%	5%	-12	-2%	?
CCOc1ccccc1C(=O)Nc1nnc(SCC(=O)Nc2cc(C)on2)s1	-28%	-3%	-5%	-7	-1%	-20%
COc1ccc(Cn2ccc3nc(C)c(C(=O)Nc4ccc(OC)cc4)cc3c2=O)cc1	-15%	8%	-27%	nt	-18%	-20%
O=C(NCc1ccccc1)C1=C[C@@H](c2coc3ccccc3c2=O)C[C@@H](OCc2ccc(CO)cc2)O1	10µM*	3%	-7%	-9	-4%	9.2µM*
COc1cc(-c2cc(C(=O)Nc3cc(S(=O)(=O)N4CCOCC4)ccc3C)c3ccccc3n2)cc(OC)c1OC	16µM*	-10%	10%	-5	0%	12µM*
COc1cccc(CNS(=O)(=O)c2ccc3[nH]c4c(c3c2)CCCCC4)c1	nt	5%	22µM*	nt	?	nt
